Where “and” joins values, the source holds several entries; their conditions need not be identical. Equal values may be shown once. Records with an inconclusive call do not appear. Where a call stands in place of a potency, no number is given. Some compounds were tested as several samples or in several runs, with calls that do not always agree. Calls of active or inactive are those of the source. Unless noted, calls come from the whole dose curve; as a rule, active = well fitted curve in the direction sought with a large enough effect in the repeat runs; inconclusive = weak or mixed curves; inactive = no such curve, though single readings can be large; an effect the other way counts as inactive or inconclusive.
How the values were obtained:
[1] = qHTS assay to identify small molecule antagonists of the androgen receptor (AR) signaling pathway using the MDA cell line in the presence of 0.5 nM R1881 - cell viability counter screen (AID 1259242); note: nearly all actives have a fitted effect of over 45% in size; note: potency is the fitted concentration of half-maximal effect
Outline: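 Live-cell protease fluorescence, CellTiter-Fluor, 30 min at 37C. Cells: MDA-kb2, 3,000/well, preincubated 5 hr. Compounds plus 0.5 nM R1881 final, 16 hr, 37C, 0% CO2.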

[2] = biological target: Estrogen receptor (Homo sapiens) (UniProt P03372); experiment: qHTS assay to identify small molecule antagonists of the estrogen receptor alpha (ER-alpha) signaling pathway using the BG1 cell line in the presence of 0.1 nM 17-beta-estradiol (AID 1259244); note: nearly all actives have a fitted effect of over 50% in size; note: potency is the fitted concentration of half-maximal effect
Estrogen receptor (Homo sapiens), sequence (P03372 whole entry, looked up): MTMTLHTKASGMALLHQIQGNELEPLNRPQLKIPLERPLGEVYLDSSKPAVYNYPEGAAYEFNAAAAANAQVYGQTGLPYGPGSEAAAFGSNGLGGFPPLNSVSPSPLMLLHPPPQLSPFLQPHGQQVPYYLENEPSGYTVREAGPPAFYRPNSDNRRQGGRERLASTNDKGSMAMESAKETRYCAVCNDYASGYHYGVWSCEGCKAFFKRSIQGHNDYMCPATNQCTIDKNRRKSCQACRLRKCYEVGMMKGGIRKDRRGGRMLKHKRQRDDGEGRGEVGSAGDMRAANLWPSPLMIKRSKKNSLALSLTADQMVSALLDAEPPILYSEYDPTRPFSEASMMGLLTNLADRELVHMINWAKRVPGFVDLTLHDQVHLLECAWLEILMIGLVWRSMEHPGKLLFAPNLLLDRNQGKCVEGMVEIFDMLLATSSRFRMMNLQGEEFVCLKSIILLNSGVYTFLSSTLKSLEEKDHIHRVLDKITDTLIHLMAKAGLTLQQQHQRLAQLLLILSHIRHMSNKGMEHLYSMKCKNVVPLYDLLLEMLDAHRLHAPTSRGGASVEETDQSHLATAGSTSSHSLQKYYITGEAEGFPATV
Outline: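 Luminescence after ONE-Glo (30 min, room temperature) measured ERE-luciferase activity in VM7Luc4E2 cells treated 22 h with compound and 0.1 nM final 17beta-estradiol as stimulator.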

[3] = qHTS assay to identify small molecule HDAC inhibitors (AID 1259364);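 note: wild-type HCT-116 cells with endogenous class I/II HDAC activity; top concentration of the series differs between compounds; nearly all actives have a fitted effect of over 45% in size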
Outline: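 HCT-116 (wild type), 1,500 cells/well, overnight; compound 2 hr 37C 5% CO2; HDAC-Glo I/II reagent 30 min RT; luminescence readout.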

[4] = qHTS assay to identify small molecule HDAC inhibitors - cell viability counter screen (AID 1259365); note: series mostly up to about 92 µM; nearly all actives have a fitted effect of over 50% in size
Outline: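 After overnight seeding at 1,500 cells per well, wild-type HCT-116 cultures took up compounds in DMSO for 2hr at 37 C. Viable cell content came from luminescence with CellTiter-Glo.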

[5] = qHTS assay to identify small molecule agonists of the sonic hedgehog signaling (Shh) pathway - cell viability counter screen (AID 1259366); note: nearly all actives have a fitted effect of over 50% in size; note: potency is the fitted concentration of half-maximal effect
Outline: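 Same-well cytotoxicity read. Gli1-Luc reporter 3T3 cells; compounds 24hr, 37C/5% CO2; CellTiter-Fluor fluorescence.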

[6] = qHTS assay to identify small molecule agonists of the sonic hedgehog signaling (Shh) pathway (AID 1259368; calls by dose curve;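 note: NIH/3T3-derived 3T3Gli1-Luc cells carrying a stable Gli1-driven firefly luciferase reporter; series mostly up to about 92 µM; nearly all actives have a fitted effect of over 15% in size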)
Outline: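 Read-out: firefly luciferase luminescence from a Gli1 response element reporter stably integrated in NIH/3T3-derived 3T3Gli1-Luc cells, measured 30 min at room temperature after reagent addition. Compound exposure lasted 24 hr at 37 C, 5% CO2.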

[7] = qHTS assay to identify small molecule antagonists of the sonic hedgehog signaling (Shh) pathway (AID 1259369; calls by dose curve; note: nearly all actives have a fitted effect of over 45% in size; note: potency is the fitted concentration of half-maximal effect)
Outline: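 Luminescence readout: firefly Luc under Gli1 response element in 3T3Gli1-Luc cells (NIH/3T3 clone). Antagonist mode, stimulation by conditioned medium; compound exposure 24hr at 37 C, 5% CO2.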

[8] = qHTS assay to identify small molecule agonists of the androgen receptor (AR) signaling pathway in the presence of an antagonist - cell viability counter screen (AID 1259379); note: nearly all actives have a fitted effect of over 25% in size; note: potency is the fitted concentration of half-maximal effect
Outline: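 Viability counter screen: CellTiter-Fluor fluorescence, measured in the same wells as the luciferase read-out. MDA-kb2 cells, 3,000/well, with nilutamide at 3.0uM final and compounds at 15 concentrations, 16 hr at 37C, 0% CO2.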

[9] = qHTS assay to identify small molecule agonists of the estrogen receptor beta (ER-beta) signaling pathway - cell viability counter screen (AID 1259380); note: nearly all actives have a fitted effect of over 30% in size; note: potency is the fitted concentration of half-maximal effect
Outline: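 Luminescence read-out (CellTiter-Glo, 30 min, room temp) taken in the same wells as the beta-lactamase reporter assay; ER-beta-UAS-bla HEK293T cells exposed to DMSO-dissolved compounds for 16 hr at 37C in 2% charcoal-stripped FBS medium.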

[10] = biological target: Androgen receptor (Homo sapiens) (UniProt P10275); experiment: qHTS assay to identify small molecule agonists of the androgen receptor (AR) signaling pathway in the presence of an antagonist (AID 1259381; calls by dose curve; note: nearly all actives have a fitted effect of over 15% in size; note: potency is the fitted concentration of half-maximal effect)
Androgen receptor (Homo sapiens), sequence (P10275 whole entry, looked up): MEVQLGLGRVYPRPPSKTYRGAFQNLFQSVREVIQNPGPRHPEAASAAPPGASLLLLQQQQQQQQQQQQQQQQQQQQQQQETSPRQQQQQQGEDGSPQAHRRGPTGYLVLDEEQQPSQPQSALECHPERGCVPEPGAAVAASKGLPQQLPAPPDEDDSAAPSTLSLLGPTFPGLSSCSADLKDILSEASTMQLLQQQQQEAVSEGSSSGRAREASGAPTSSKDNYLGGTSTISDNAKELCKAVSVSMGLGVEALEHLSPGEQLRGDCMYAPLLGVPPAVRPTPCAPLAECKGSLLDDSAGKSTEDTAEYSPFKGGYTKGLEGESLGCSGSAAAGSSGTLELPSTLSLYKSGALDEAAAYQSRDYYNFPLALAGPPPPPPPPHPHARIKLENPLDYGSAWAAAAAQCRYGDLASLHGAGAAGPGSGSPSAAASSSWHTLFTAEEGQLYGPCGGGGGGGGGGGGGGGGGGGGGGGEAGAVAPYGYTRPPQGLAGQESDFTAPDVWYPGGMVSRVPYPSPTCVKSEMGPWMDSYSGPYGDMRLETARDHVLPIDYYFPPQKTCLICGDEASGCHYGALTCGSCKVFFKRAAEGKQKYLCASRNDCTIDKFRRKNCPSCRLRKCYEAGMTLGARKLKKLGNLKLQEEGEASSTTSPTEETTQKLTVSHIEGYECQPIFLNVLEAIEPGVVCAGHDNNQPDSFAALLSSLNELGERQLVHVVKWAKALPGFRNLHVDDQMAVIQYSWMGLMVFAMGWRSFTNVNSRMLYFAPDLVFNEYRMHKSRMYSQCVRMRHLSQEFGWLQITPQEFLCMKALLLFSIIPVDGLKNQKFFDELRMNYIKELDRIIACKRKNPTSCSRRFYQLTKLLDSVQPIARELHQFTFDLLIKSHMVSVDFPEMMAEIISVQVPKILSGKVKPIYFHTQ
Outline: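 Luciferase read-out (ONE-Glo, 30min room temperature) in MDA-kb2 MMTV-reporter cells; agonist mode run in presence of AR antagonist nilutamide, 3.0uM final. Compounds tested as 15-point series, 16hr exposure at 37C, 0% CO2.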

[11] = qHTS assay to identify small molecule antagonists of the estrogen receptor beta (ER-beta) signaling pathway - cell viability counter screen (AID 1259382);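 note: HEK293T cells carrying ER-beta-UAS-bla reporter stimulated with estradiol; series mostly up to about 92 µM; nearly all actives have a fitted effect of over 55% in size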
Outline: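 Luminescent ATP read-out (CellTiter-Glo, 30 min, RT) taken in the same wells as the bla reporter assay. HEK293T ER-beta-UAS-bla cells in 2% charcoal-stripped FBS were exposed to compounds with 1nM E2 for 16 hr at 37C.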

[12] = biological target: Estrogen receptor (Homo sapiens) (UniProt P03372); experiment: qHTS assay to identify small molecule agonists of the estrogen receptor alpha (ER-alpha) signaling pathway in the presence of an antagonist (AID 1259383; calls by dose curve; note: nearly all actives have a fitted effect of over 15% in size; note: potency is the fitted concentration of half-maximal effect; for activation: top concentration of the series differs between compounds)
Outline: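 Luciferase luminescence (ONE-Glo, 30min at room temperature) measured in VM7Luc4E2 cells after 22hr compound exposure at 15 concentrations, with 10.0nM ICI-182,780 final present; cells express endogenous ER-alpha and carry four EREs upstream of luciferase.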

[13] = qHTS assay to identify small molecule agonists or antagonists of the thyroid stimulating hormone receptor (TSHR) signaling pathway - wild type cell line counter screen (AID 1259384; calls by dose curve)
Outline: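 Counter screen in untransfected Hek293: compounds (15-point titration, triplicate) plus phosphodiesterase inhibitor Ro20-1724 added after 18 h plating; 30 min RT. Intracellular cAMP via competitive d2/cryptate immunoassay, 1 h incubation.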

[14] = biological target: Thyrotropin receptor (Homo sapiens) (UniProt P16473); experiment: qHTS assay to identify small molecule antagonists of the thyroid stimulating hormone receptor (TSHR) signaling pathway (AID 1259385; calls by dose curve; note: nearly all actives have a fitted effect of over 20% in size)
Thyrotropin receptor (Homo sapiens), sequence (P16473 whole entry, looked up): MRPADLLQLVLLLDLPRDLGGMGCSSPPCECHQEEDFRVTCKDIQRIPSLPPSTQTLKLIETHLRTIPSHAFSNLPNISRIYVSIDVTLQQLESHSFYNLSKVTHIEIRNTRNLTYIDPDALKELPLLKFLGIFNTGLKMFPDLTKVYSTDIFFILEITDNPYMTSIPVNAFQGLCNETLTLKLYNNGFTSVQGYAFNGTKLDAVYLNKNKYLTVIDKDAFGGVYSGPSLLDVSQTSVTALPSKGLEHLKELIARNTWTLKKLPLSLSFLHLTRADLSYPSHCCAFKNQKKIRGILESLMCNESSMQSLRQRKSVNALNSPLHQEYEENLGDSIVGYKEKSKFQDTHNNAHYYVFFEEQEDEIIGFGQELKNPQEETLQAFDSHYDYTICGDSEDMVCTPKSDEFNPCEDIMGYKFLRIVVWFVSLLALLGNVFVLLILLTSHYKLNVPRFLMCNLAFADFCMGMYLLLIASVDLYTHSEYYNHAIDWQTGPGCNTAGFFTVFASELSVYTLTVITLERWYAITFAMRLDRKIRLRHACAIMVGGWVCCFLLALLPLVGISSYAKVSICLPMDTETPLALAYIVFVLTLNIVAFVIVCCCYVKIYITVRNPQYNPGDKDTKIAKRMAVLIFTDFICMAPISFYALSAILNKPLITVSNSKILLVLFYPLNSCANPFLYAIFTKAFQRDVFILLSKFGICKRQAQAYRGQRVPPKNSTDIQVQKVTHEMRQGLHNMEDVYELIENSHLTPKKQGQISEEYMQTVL
Outline: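 Antagonist mode: compound-treated TSHR-expressing HEK293 cells were stimulated with 1.5 ng/mL TSH (final) in presence of Ro20-1724 for 30 min at RT. HTRF cAMP detection after 1 h; each compound tested at 15 concentrations, triplicate.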

[15] = qHTS assay to identify small molecule agonists of the estrogen receptor alpha (ER-alpha) signaling pathway in the presence of an antagonist - cell viability counter screen (AID 1259386);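 note: series mostly up to about 92 µM; cells exposed to compounds for 22 h at 37 °C before the viability read; nearly all actives have a fitted effect of over 30% in size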
Outline: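 Read-out: CellTiter-Fluor fluorescence after 1hr reagent incubation, measured in the same wells as the luciferase readout. VM7Luc4E2 cells were exposed to 15 compound concentrations with 10.0nM ICI-182,780 for 22hr at 37C.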

[16] = biological target: Progesterone receptor (Homo sapiens) (UniProt P06401); experiment: qHTS assay to identify small molecule agonists of the progesterone receptor (PR) signaling pathway (AID 1346784; calls by dose curve; note: nearly all actives have a fitted effect of over 30% in size)
Progesterone receptor (Homo sapiens), sequence (P06401 whole entry, looked up): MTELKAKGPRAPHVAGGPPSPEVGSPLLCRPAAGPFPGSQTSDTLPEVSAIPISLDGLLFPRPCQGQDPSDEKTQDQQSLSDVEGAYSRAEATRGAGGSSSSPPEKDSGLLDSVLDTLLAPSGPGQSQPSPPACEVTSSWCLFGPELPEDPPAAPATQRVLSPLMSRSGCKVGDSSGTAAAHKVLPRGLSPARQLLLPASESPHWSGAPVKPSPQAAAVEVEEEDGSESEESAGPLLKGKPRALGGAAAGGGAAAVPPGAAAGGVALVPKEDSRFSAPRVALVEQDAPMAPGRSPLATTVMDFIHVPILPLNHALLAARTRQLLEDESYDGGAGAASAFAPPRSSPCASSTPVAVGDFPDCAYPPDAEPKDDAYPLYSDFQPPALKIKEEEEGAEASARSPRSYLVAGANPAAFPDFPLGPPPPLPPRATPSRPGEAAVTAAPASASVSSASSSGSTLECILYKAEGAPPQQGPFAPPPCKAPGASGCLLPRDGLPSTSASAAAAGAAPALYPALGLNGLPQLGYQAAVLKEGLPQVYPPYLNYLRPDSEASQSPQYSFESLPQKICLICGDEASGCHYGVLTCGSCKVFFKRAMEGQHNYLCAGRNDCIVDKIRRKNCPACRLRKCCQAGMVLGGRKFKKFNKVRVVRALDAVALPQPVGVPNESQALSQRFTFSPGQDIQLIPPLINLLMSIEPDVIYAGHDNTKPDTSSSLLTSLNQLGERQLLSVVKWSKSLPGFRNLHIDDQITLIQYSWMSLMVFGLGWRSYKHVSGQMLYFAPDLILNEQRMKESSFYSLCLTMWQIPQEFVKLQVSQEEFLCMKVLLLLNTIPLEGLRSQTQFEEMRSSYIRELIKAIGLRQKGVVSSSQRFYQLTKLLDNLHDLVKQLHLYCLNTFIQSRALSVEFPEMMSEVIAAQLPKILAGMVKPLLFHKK
Outline: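 Compounds were tested for PR agonism in HEK 293T cells bearing a beta-lactamase gene under UAS control. Treatment lasted 16 hr at 37C; signal came from fluorescence of a FRET substrate.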

[17] = qHTS assay to identify small molecule antagonists of the sonic hedgehog signaling (Shh) pathway - cell viability counter screen (AID 1259367); note: nearly all actives have a fitted effect of over 55% in size
Outline: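 CellTiter-Fluor signal in conditioned medium-stimulated 3T3 Gli1-Luc cells, 23 hr compound exposure, 37C.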

[18] = biological target: Estrogen receptor beta (Homo sapiens) (UniProt Q92731); experiment: qHTS assay to identify small molecule agonists of the estrogen receptor beta (ER-beta) signaling pathway (AID 1259377; active = well fitted activation curve with a large enough effect in the signal ratio in the repeat runs, not every such curve was filed as active; the % refers to the signal ratio; note: potency is the fitted concentration of half-maximal effect)
Estrogen receptor beta (Homo sapiens), sequence (Q92731 whole entry, looked up): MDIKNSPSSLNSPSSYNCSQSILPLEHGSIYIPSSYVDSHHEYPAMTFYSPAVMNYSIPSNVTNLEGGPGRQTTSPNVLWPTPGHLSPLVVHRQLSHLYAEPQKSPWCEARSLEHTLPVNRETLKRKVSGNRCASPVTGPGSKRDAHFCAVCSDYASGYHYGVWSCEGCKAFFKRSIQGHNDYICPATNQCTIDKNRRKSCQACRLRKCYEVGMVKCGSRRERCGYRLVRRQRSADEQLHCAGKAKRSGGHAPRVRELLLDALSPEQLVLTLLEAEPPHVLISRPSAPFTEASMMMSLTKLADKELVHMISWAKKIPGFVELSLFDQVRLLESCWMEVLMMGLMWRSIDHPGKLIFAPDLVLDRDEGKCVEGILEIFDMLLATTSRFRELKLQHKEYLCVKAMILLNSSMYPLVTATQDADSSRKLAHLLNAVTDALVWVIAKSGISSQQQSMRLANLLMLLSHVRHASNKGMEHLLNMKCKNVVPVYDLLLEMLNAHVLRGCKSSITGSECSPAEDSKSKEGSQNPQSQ
Outline: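 Read-out: beta-lactamase FRET fluorescence. Cell line: ER-beta-UAS-bla HEK293T in 2% charcoal-stripped FBS. Exposure: 16 hr at 37C. Substrate step: 2 h at room temperature.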

[19] = biological target: Estrogen receptor beta (Homo sapiens) (UniProt Q92731); experiment: qHTS assay to identify small molecule antagonists of the estrogen receptor beta (ER-beta) signaling pathway (AID 1259378; active = well fitted inhibition curve with a large enough effect in the signal ratio in the repeat runs, not every such curve was filed as active; the % refers to the signal ratio)
Outline: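 Antagonist mode: compounds added to beta-lactamase reporter HEK293T ER-beta-UAS cells stimulated with E2 (1nM final), 16 hr at 37C. LiveBLAzer B/G FRET substrate, 2 hours room temperature, fluorescence read-out.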

Compound	Potency [1]	Potency [2]	Potency [3]	Potency [4]	Potency [5]	Potency [6]	Potency [7]	Potency [8]	Potency [9]	Potency [10]	Potency [11]	Potency [12]	outcome [13]	Potency [14]	Potency [15]	Potency [16]	Potency [17]	Potency [18]	Potency [19]
C=C(Cl)Cl	inactive	inactive	inactive	inactive	inactive	inactive	inactive	inactive	inactive	inactive	inactive	inactive	inactive	inactive	inactive	inactive	–	–	–
CCOP(=S)(OCC)SCSc1cc(Cl)ccc1Cl	inactive	inactive	inactive	inactive	inactive	inactive	inactive	inactive	inactive	–	inactive	inactive	inactive	inactive	inactive	inactive	inactive	–	–
CCCCCBr	inactive	inactive	inactive	inactive	inactive	inactive	inactive	inactive	–	inactive	inactive	inactive	inactive	–	inactive	inactive	–	inactive	inactive
CCOP(=O)(O)C(N)=O	inactive	inactive	inactive	inactive	inactive	inactive	inactive	inactive	inactive	–	inactive	inactive	inactive	inactive	inactive	inactive	inactive	inactive	inactive
Cc1ccc2c(C)cccc2c1	inactive	inactive	inactive	inactive	inactive	inactive	inactive	inactive	–	–	inactive	inactive	inactive	inactive	inactive	inactive	inactive	–	–
CCC(=O)O[C@@H]1C=C2CCC3C(CCC4(C)C3CC[C@@H]4OC(=O)CC)C2CC1 (stereo not given in full)	inactive	inactive	inactive	inactive	inactive	inactive	inactive	inactive	–	188 nM (active)	–	531 nM (active)	inactive	–	inactive	–	–	298 nM (active)	–
COc1cc(CC#N)cc(OC)c1OC	inactive	inactive	inactive	inactive	inactive	inactive	inactive	inactive	inactive	inactive	inactive	inactive	inactive	inactive	inactive	inactive	inactive	inactive	–
CCCCNC(=O)OCC#CI	60800 nM (active)	12.1 µM (active) and 48.6 µM (active)	inactive	inactive	60.8 µM (active) and 30.6 µM (active)	inactive	2.16 µM (active) and 7.7 µM (active)	60.8 µM (active) and 68.6 µM (active)	60.8 µM (active) and inactive	–	inactive	inactive	–	inactive	inactive	inactive	–	inactive	inactive
CC(C)OC(=O)Cc1ccccc1	inactive	inactive	inactive	inactive	inactive	inactive	inactive	inactive	inactive	–	–	inactive	inactive	inactive	inactive	inactive	inactive	–	–
CCCCC#N	inactive	inactive	inactive	inactive	inactive	inactive	inactive	inactive	inactive	–	inactive	inactive	inactive	inactive	inactive	inactive	inactive	–	–
CCNC(=O)NC(=O)/C(C#N)=N/OC	inactive	inactive	inactive	inactive	inactive	inactive	inactive	inactive	inactive	–	inactive	inactive	inactive	inactive	inactive	–	inactive	–	–
CN(C)C(=O)Nc1cccc(OC(=O)NC(C)(C)C)c1	inactive	inactive	inactive	inactive	inactive	inactive	inactive	inactive	inactive	–	inactive	inactive	inactive	inactive	inactive	–	–	–	inactive
O=C(O)C(F)(F)C(F)(F)C(F)(F)C(F)(F)C(F)(F)C(F)(F)C(F)(F)C(F)(F)F	inactive	inactive	inactive	inactive	inactive	inactive	inactive	inactive	12.2 µM (active)	–	–	inactive	inactive	inactive	inactive	inactive	–	–	–
NC(=S)c1c(Cl)cccc1Cl	inactive	inactive	inactive	inactive	inactive	inactive	inactive	inactive	–	–	inactive	inactive	inactive	inactive	inactive	–	inactive	inactive	inactive
O=C(O)C(F)(F)C(F)(F)C(F)(F)C(F)(F)C(F)(F)F	inactive	inactive	inactive	inactive	inactive	inactive	inactive	inactive	inactive	–	inactive	inactive	–	inactive	–	inactive	inactive	inactive	inactive
C=CC(=O)OCC	inactive	inactive	inactive	inactive	inactive	inactive	inactive	inactive	inactive	–	inactive	inactive	inactive	inactive	inactive	inactive	–	–	–

Source: PubChem BioAssay (Tox21)
